Consider seven compounds from the supplement of paper PMC11628255, “Interference of metal ions on the bioluminescent signal of firefly, Renilla, and NanoLuc luciferases in high-throughput screening assays” (Frontiers in Chemistry, 2024).

± gives the standard deviation of the averaged measurements.

The assay has as its system NanoLuc luciferase (NLuc). The experiment in a line: residual bioluminescent signal relative to negative (DMSO) control; higher = less interference (more residual luciferase signal). On the procedure:
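Purified luciferase (FLuc 10 nM + 10 uM D-luciferin; NLuc 10 pM + 10 uM furimazine; RLuc 50 pM + 2 uM coelenterazine) in 384-well plates; metal salt pre-incubated with enzyme 10 min at RT, substrate added and luminescence read after 10 min. Signal normalised to plate DMSO negative control (% N_VALUE = x/mean neg *100); triplicate wells at 0.01, 1 and 5 mM salt.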

The mark [1] stands for this setting: metal salt concentration 0.01 mM, HEPES conditions (100 mM HEPES, 0.1% BSA, pH 7.5).
The mark [2] stands for this setting: metal salt concentration 0.01 mM, screening conditions (PBS, 0.1% BSA, pH 7.4).
Where [3] appears, read: metal salt concentration 1 mM, HEPES conditions (100 mM HEPES, 0.1% BSA, pH 7.5).
[4] abbreviates: metal salt concentration 1 mM, screening conditions (PBS, 0.1% BSA, pH 7.4).
[5] abbreviates: metal salt concentration 5 mM, HEPES conditions (100 mM HEPES, 0.1% BSA, pH 7.5).
The mark [6] stands for this setting: metal salt concentration 5 mM, screening conditions (PBS, 0.1% BSA, pH 7.4).

For `O=[N+]([O-])[O-].O=[N+]([O-])[O-].[Ni+2]` [nickel(II) nitrate], the residual bioluminescent signal under setting [1] was found to be 89 ± 2%; the residual bioluminescent signal under setting [2] stood at 94.5 ± 3.8%; the residual bioluminescent signal under setting [3] was 87.6 ± 4.2%; the residual bioluminescent signal under setting [4] came to 91.4 ± 1.8%; the residual bioluminescent signal under setting [5] came out at 89.9 ± 2.2%; the residual bioluminescent signal under setting [6] stood at 78.1 ± 3.4%.
Regarding `O=[N+]([O-])[O-].O=[N+]([O-])[O-].[Zn+2]` [zinc nitrate], the residual bioluminescent signal is 93.6 ± 0.95% under setting [1]; 93 ± 6.4% under setting [2]; 30.5 ± 4.9% under setting [3]; 32.8 ± 4.5% under setting [4]; 16.1 ± 1.8% under setting [5]; 9.03 ± 2.6% under setting [6].
On to `[Cl][Sn][Cl]` [tin(II) chloride], for which the residual bioluminescent signal runs as follows: under setting [1], 95.8 ± 2.9%; under setting [2], 97 ± 5.1%; under setting [3], 90.1 ± 5%; under setting [4], 84.2 ± 6.6%; under setting [5], 87.3 ± 5%; under setting [6], 0.413 ± 0.39%.
As to `O=[N+]([O-])[O-].O=[N+]([O-])[O-].[Pb+2]` [lead(II) nitrate], the residual bioluminescent signal by setting is: under setting [1], 94 ± 3.2%; under setting [2], 93.8 ± 2.2%; under setting [3], 26.7 ± 2.9%; under setting [4], 88.2 ± 4.3%; under setting [5], 7.56 ± 0.53%; under setting [6], 44.2 ± 9%.
For the compound `O=[N+]([O-])[O-].[K+]` [potassium nitrate], the residual bioluminescent signal worked out at 95.2 ± 2.4% under setting [1]; 104 ± 1.6% under setting [2]; 90.9 ± 1.1% under setting [3]; 94.9 ± 3.4% under setting [4]; 101 ± 2% under setting [5]; 101 ± 4.7% under setting [6].
In the case of `O=[N+]([O-])[O-].[Li+]` [lithium nitrate], the residual bioluminescent signal under setting [1] turned out to be 93.22 ± 0.49%; the residual bioluminescent signal under setting [2] was determined as 96.7 ± 1%; the residual bioluminescent signal under setting [3] was 97 ± 3.4%; the residual bioluminescent signal under setting [4] stood at 95.4 ± 4.8%; the residual bioluminescent signal under setting [5] amounted to 102 ± 3.7%; the residual bioluminescent signal under setting [6] is 97.1 ± 3.3%.
On to `O=[N+]([O-])[O-].O=[N+]([O-])[O-].[Cu+2]` [copper(II) nitrate], for which the residual bioluminescent signal by setting is: under setting [1], 95.5 ± 6.9%; under setting [2], 90.4 ± 2.7%; under setting [3], 0.235 ± 0.062%; under setting [4], 0.732 ± 0.11%; under setting [5], 0.689 ± 0.91%; under setting [6], 0.201 ± 0.12%.
